HP1b chromo inh – blocks HP1-beta chromodomain binding to methylated histone tails; P83916; AlphaScreen HP1-beta / biotin-H3K9me3 peptide binding; Potency, µM (series often up to 114 µM), most hits filed as inhibitors; actives 0.56% (n = 390,000); further: nearly all actives have a fitted effect of over 70% in size
Target sequence (P83916 whole entry, looked up): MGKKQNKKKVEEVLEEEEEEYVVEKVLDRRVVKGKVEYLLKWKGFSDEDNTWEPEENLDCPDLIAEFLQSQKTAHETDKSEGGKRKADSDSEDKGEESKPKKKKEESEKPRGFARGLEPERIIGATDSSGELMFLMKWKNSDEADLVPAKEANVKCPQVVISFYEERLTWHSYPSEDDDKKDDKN
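AlphaScreen: HP1-beta (50 nM) preformed 30 min with biotin-H3(1-18)K9me3 peptide (50 nM) in PBS pH 7.4, 0.01% Tween-20. Compound added for 30 min at RT, then streptavidin donor/nickel chelate acceptor beads (10 ug/mL) for 30 min.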
GLS inh – blocks human kidney-isoform glutaminase activity; GLS enzymatic activity, qHTS titration; Potency, µM (top dose mostly 45.5 µM), most hits filed as inhibitors; actives 0.21% (n = 410,000); AID 624170
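Human kidney-isoform GLS in 45 mM KH2PO4 pH 8.2, 0.02% Tween-20, with compound, started with 1mM L-Glutamine (added stock). Glutamate oxidase/HRP/Amplex red coupled fluorescence read at start and after 30 min at RT.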
G9a block – inhibitors of human histone lysine methyltransferase G9a. Q96KQ7. G9a H3K9 monomethylation, AlphaScreen, 2 h. Potency, µM (highest dose often 102 µM), most hits filed as inhibitors. actives 8.8% (n = 350,000). AID 504332; further: nearly all actives have a fitted effect of over 75% in size
Target sequence (Q96KQ7 913-1193 limits assumed): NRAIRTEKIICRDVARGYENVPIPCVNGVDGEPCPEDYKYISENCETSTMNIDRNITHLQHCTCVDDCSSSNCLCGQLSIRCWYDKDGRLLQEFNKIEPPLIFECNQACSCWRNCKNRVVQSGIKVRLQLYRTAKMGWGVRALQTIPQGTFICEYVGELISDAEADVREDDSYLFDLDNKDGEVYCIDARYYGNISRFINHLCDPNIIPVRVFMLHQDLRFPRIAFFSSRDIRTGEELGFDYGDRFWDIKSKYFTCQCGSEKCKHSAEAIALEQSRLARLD
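Signal arises when biotinylated H3K9 peptide, once monomethylated, bridges streptavidin donor and antibody-captured acceptor beads. Enzyme at 20 nM was preincubated 15 min with test compounds; peptide 500 nM and SAM 20 uM then reacted for 2 h.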
JMJD2A Tudor inh – blocks the human JMJD2A Tudor domain; actives 4.4% (n = 390,000); Potency, µM (doses to about 114 µM), most hits filed as inhibitors; AlphaScreen JMJD2A-Tudor / H3K4me3 peptide binding; O75164; further: nearly all actives have a fitted effect of over 50% in size
L3MBTL1 block – inhibitors of human L3MBTL1 | Q9Y468 | AlphaScreen L3MBTL1–H3K9me1 peptide binding | Potency, µM (highest dose often 57.1 µM), most hits filed as inhibitors | actives 0.66% (n = 230,000); further: nearly all actives have a fitted effect of over 60% in size
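AlphaScreen proximity signal between nickel-chelate acceptor and streptavidin donor beads (final 10 ug/mL) reports binding of 50 nM L3MBTL1 to 75 nM biotin-H3 K9me1 peptide; complex incubated with compounds 30 min at room temperature; cefsulodin titration as control.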
BAZ2B inh – inhibitors of human BAZ2B bromodomain; Q9UIF8; AlphaScreen BAZ2B-H3K14Ac peptide displacement; Potency, µM (series often up to 114 µM), most hits filed as inhibitors; actives 4.4% (n = 360,000); further: nearly all actives have a fitted effect of over 60% in size
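AlphaScreen luminescence quantifies BAZ2B engagement of H3K14Ac peptide; the protein and biotinylated peptide are both at 50 nM final, buffer PBS pH 7.4 with 0.01% Tween-20, all steps at room temperature.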
Large screens that a line does not name were inactive. The list is not random: actives were taken first. Their share in the collection is about 10%. The call rests on the fitted dose curve; in most records, active means well fitted curve in the direction sought with a large enough effect; inconclusive means small, poorly fitted or top-dose-only effect, or another doubt; inactive means no such curve, though single readings can be large; an effect the other way counts as inactive or inconclusive.

CC(=O)Nc1ccc(-c2csc(NC(=O)CC(NC(C)=O)c3ccccc3)n2)cc1 (stereo not given)	G9a block 44.7µM (no result: L3MBTL1 block)
Cc1cccc(NC(=O)Cn2c(=O)n(Cc3ccc4c(c3)OCO4)c(=O)c3ccccc32)c1	none (no result: L3MBTL1 block)
Clc1ccccc1CN1CCSCC1	HP1b chromo inh inconclusive, JMJD2A Tudor inh 25.1µM, BAZ2B inh inconclusive
CCCCOC(=O)Nc1ccc(C(N)=O)cc1	none (no result: L3MBTL1 block)
COc1cccc(C(=O)C2CCCN(C/C=C/c3ccccc3OC)C2)c1 (stereo not given)	JMJD2A Tudor inh inconclusive
O=C(NCCS(=O)(=O)N1CCN(c2cccc(Cl)c2)CC1)C(c1ccccc1)c1ccccc1	none (no result: L3MBTL1 block)
CCCC(=O)C1C(=O)CC(C)(C)C(c2cc(C)no2)C1=O (stereo not given)	G9a block inconclusive, JMJD2A Tudor inh 50µM
O=C(NCc1cccnc1)NC1(C(F)(F)F)Oc2ccc(Cl)cc2O1 (stereo not given)	G9a block 32µM
Nc1c(C(=O)Nc2cccc(Cl)c2Cl)sc2nc(-c3cccnc3)ccc12	G9a block 89.1µM
Cc1cccc(C)c1-n1cccc1/C=C1/C(=N)N2C(=NC1=O)SN=C2S(C)(=O)=O	G9a block 32µM (no result: L3MBTL1 block)
COc1ccc(C(=O)NC2(C(F)(F)F)NC(=O)N(CCCc3ccccc3)C2=O)cc1OC (stereo not given)	JMJD2A Tudor inh 79µM
CCCN1CCC(=O)N([C@H](COc2ccccc2)c2ccccc2)CC1	G9a block 40µM, BAZ2B inh inconclusive
O=C(N/N=C/c1ccc(O)c(O)c1)c1ccc(CSc2cccc3cccnc23)cc1	HP1b chromo inh inconclusive, G9a block 35.5µM, JMJD2A Tudor inh inconclusive, BAZ2B inh inconclusive (no result: L3MBTL1 block)
Cc1sc2nc(C3CC3)nc(SCC(=O)NCc3ccco3)c2c1C	G9a block 50.1µM
Cc1nc(SCC(=O)N(CC(C)C)C2CCS(=O)(=O)C2)c(C#N)c(C)c1C (stereo not given)	G9a block 50µM
CCC(C)n1c(-c2cccc(S(=O)(=O)N(CC)CC)c2)n[nH]c1=S (stereo not given)	G9a block 8.9µM, JMJD2A Tudor inh 10µM (no result: L3MBTL1 block)
NC(=O)c1ccccc1NC(=O)C1CCCO1 (stereo not given)	none
CS(=O)(=O)c1ccccc1-c1nnc(NC(=O)c2cccc(N3C(=O)CCC3=O)c2)o1	G9a block inconclusive, JMJD2A Tudor inh 2.5µM, BAZ2B inh 79µM
CCc1ccc(NC(=O)C(C)OC(=O)CCN2C(=O)C3CC=CCC3C2=O)cc1 (stereo not given)	none (no result: G9a block, L3MBTL1 block, BAZ2B inh)
CCC(C)NCCOCCOc1ccc(Cl)c2ccccc12 (stereo not given)	G9a block 13µM, BAZ2B inh inconclusive
CC1=C(C(=O)O)N2C(=O)C(NC(=O)c3nn(C)cc3Cl)C2SC1 (stereo not given)	G9a block inconclusive
S=c1[nH]nc(-c2ccco2)n1/N=C/c1cccc(Cl)c1	G9a block 0.71µM, JMJD2A Tudor inh 79µM
COc1ccc(/C=N/Nc2ccc(C(=O)O)cc2)cc1Br	G9a block 35.5µM, BAZ2B inh inconclusive (no result: L3MBTL1 block)
CCSC1=NC(C)(C)C=C(C)N1	none
Cc1noc(C)c1-c1ccc2ncnc(NCc3ccc(C(F)(F)F)cc3)c2c1	none (no result: HP1b chromo inh, GLS inh, G9a block, L3MBTL1 block, BAZ2B inh)
COc1ccc(-c2noc(CN(C(=O)Cc3ccc(C)cc3)C(C)C)n2)cc1	none (no result: L3MBTL1 block)
COc1ccc(N(CC(=O)Nc2ccc(C)c(C)c2)S(=O)(=O)c2ccc(C)cc2)cc1OC	none (no result: L3MBTL1 block)
COc1cccc(Nc2ncc3nc(C)c(=O)n(CCc4ccccc4)c3n2)c1	none (no result: HP1b chromo inh, GLS inh, JMJD2A Tudor inh, L3MBTL1 block, BAZ2B inh)
C[C@@H](C(=O)Nc1ccc2ccccc2c1)[C@@H]1C[C@@]1(C)[C@@H](NC(=O)c1cnccn1)c1ccccc1	G9a block 50µM
CC(=C/c1ccccc1)/C=N/n1c(-c2ccncc2)n[nH]c1=S	HP1b chromo inh inconclusive, GLS inh inconclusive, JMJD2A Tudor inh 10µM, BAZ2B inh inconclusive
COC(=O)c1ccccc1NC(=O)c1c(C)oc2ncn(C)c(=O)c12	none (no result: L3MBTL1 block)
FC(F)(F)c1cccc(Nc2c3c(nc4ccc(Cl)cc24)CCC3)c1	none (no result: L3MBTL1 block, BAZ2B inh)
Cc1ccccc1N=Cc1cccc(O)c1O	HP1b chromo inh inconclusive, GLS inh inconclusive, G9a block 7.9µM, JMJD2A Tudor inh 40µM, L3MBTL1 block 2.5µM, BAZ2B inh 40µM
Cc1ccccc1-c1nc(C(N)=O)c2c(n1)n(-c1ccc3c(c1)OCO3)c(=O)n2C	BAZ2B inh inconclusive (no result: L3MBTL1 block)
Cc1ccccc1CNC1CCCCC1	none
C=Cc1ccc(Cn2c(C)c(CNCCc3ccc(OCC)cc3)c(C(=O)O)c2C)cc1	JMJD2A Tudor inh inconclusive, BAZ2B inh inconclusive (no result: L3MBTL1 block)
